Screening results (PubChem BioAssay)
SMN2 splice enh: enhancers of SMN2 splice variant expression. HEK293 SMN2-luciferase splicing reporter, luminescence, 30-36 h. Potency, µM (doses to about 46.1 µM), for inactives: at the top dose activity change, positive = activation, actives largely listed as activators. 2.8% of 210,000 active. AID 1458; note: % of control where 0% means no effect; nearly all actives have a fitted effect of over 55% in size
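HEK293 cells carry an SMN2 […]–luciferase reporter in which exon 7 inclusion puts luciferase in frame. Cells were plated 10-12 h before compound addition, then incubated 30-36 h at 37C. ONE-Glo luminescence was read; sodium butyrate at 4.5 mM final served as control.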
NPC1 promoter act: NPC1 promoter activation; Potency, µM (titrated, usually from 9.22 µM), inactives show at the top dose activation, most hits filed as activators; Huh7 NPC1 promoter luciferase reporter, 24 h; 2.4% of 320,000 active; note: % of control where 0% means no effect; nearly all actives have a fitted effect of over 60% in size
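Luminescence read-out of NPC1 promoter-driven luciferase in stably transfected Huh7 cells; compounds delivered in DMSO and left 24 h at 37C, 5% CO2, qHTS titration format.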
FLuc modulator: firefly luciferase modulation, counter-screen for miR-21 project | purified FLuc, Km substrates, luminescence inhibition | P08659 | AID 588342 | 6.9% of 360,000 active | Potency, µM (doses to about 57.5 µM), inactives show top-dose activity change, negative = inhibition, most hits filed as inhibitors;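 note: plate controls were vehicle for no effect and reference inhibitor for full effect; nearly all actives have a fitted effect of over 55% in size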
Target sequence (P08659 whole entry, looked up): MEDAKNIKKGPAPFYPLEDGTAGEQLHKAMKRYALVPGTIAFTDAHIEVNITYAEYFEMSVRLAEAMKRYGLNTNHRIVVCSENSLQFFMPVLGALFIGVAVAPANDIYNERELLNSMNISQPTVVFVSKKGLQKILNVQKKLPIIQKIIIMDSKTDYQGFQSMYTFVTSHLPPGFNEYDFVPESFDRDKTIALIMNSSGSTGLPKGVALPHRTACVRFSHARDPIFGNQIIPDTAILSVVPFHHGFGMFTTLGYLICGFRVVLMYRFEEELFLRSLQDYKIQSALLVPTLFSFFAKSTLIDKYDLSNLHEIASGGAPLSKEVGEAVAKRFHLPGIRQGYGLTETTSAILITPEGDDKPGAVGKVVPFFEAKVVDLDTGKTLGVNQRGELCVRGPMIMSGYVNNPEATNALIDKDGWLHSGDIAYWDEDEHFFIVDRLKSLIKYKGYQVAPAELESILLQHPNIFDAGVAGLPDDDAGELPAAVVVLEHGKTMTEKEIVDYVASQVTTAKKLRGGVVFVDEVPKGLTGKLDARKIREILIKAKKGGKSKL
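Purified P. pyralis luciferase, 10 nM final, with Km-level 10 uM D-luciferin and 10 uM ATP in 50 mM Tris acetate pH 7.5, 10 mM Mg acetate, 0.01% Tween-20, 0.05% BSA; 6-point qHTS titration about 60 µM downward; luminescence read.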
ELG1 DNA repair: blocks ELG1-dependent DNA repair in HEK293T cells | HEK293T ELG1-luciferase reporter, luminescence, 16 h; DNA damage induced by 5-fluorouridine | Potency, µM (top dose mostly 46.1 µM), for the others: at the top dose activity change, negative = inhibition, usual class: inhibitors | 2.3% of 330,000 active; note: % is set by controls: 0 for no effect and ±100 for the full control effect; nearly all actives have a fitted effect of over 55% in size
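Step one: seed 2,000 cells per well. Step two: pin-transfer compound or DMSO alongside 5-fluorouridine. Step three: incubate 16 hr, 37 °C, 5% CO2. Step four: add ONE-Glo, wait 30 min, read luminescence.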
ELG1 genotox: induces genotoxicity in HEK293T cells with luciferase-tagged ELG1. 1.3% of 330,000 active. Potency, µM (titrated, usually from 46 µM), inactives show top-dose activity change, positive = activation, usual class: activators. AID 504466. HEK293T ELG1-luciferase reporter, luminescence, 16 h; note: % of control where 0% means no effect; nearly all actives have a fitted effect of over 60% in size
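Reporter readout depends on ELG1 protein level, which increases with genetic stress. After 16 hr compound exposure at 37 °C, luciferase activity was quantified using ONE-Glo.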
Rab9 promoter act: activates the Rab9 promoter | Huh7 Rab9 promoter-luciferase reporter, luminescence, 24 h | Potency, µM (titrated, usually from 9.22 µM), for inactives: top-dose activation, negative = inhibition, usual class: activators | 2.8% of 320,000 active | AID 485297; note: % of control where 0% means no effect; nearly all actives have a fitted effect of over 60% in size
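Steps: seed 1500 Huh7 Rab9-luc cells per well, rest 2 h at 37 °C; add compound in DMSO; incubate 24 h; add luciferase reagent, 10 min ambient; read luminescence.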
* marks the source's active call; other numbers are inactive results; [ ] = another dose, or the depositor's remark. The list is not random: actives were taken first. Their share in the collection is about 9.3%. Calls come from the whole dose curve; as a rule, active = well fitted curve in the direction sought with a large enough effect; inconclusive = small, poorly fitted or top-dose-only effect, or another doubt; inactive = no such curve, though single readings can be large; an effect the other way counts as inactive or inconclusive. Potency is the fitted concentration of half-maximal effect.

How did CCOc1ccc(NC(=O)NCC2CCN(Cc3ccc(F)cc3)CC2)cc1 do in these assays?
NPC1 promoter act: -2.6%; FLuc modulator: -2.6%; ELG1 DNA repair: -6.6%; ELG1 genotox: -0.9%; Rab9 promoter act: -7.2%

What do the screens show for `Cc1ccc(-n2c(O)c(/C=N/NC(=O)C3COc4ccccc4O3)c3ccccc3c2=O)cc1` (stereo unspecified)?
SMN2 splice enh: -22.1%; NPC1 promoter act: -1.3%; FLuc modulator: -0.8%; ELG1 DNA repair: -17.0%; ELG1 genotox: -7.4%; Rab9 promoter act: -1.7%

What do the screens show for `O=C(C[C@@H]1C/C=C\C[C@@H](NC(=O)OCC2c3ccccc3-c3ccccc32)C(=O)OC[C@@H](Cc2ccccc2)NC1=O)NCCO`?
ELG1 DNA repair: -5.0%; ELG1 genotox: -0.9%

What do the screens show for `O=S(=O)(c1cc(Cl)ccc1Br)N1CCCCC1`?
SMN2 splice enh: 11.6%; NPC1 promoter act: -0.8%; FLuc modulator: 0.0%; ELG1 DNA repair: 5.5%; ELG1 genotox: 10.2%; Rab9 promoter act: -0.3%

How did O=[N+]([O-])c1ccccc1N/N=C/c1ccccc1 do in these assays?
NPC1 promoter act: 3.98µM*; FLuc modulator: inconclusive; ELG1 DNA repair: inconclusive; ELG1 genotox: inconclusive; Rab9 promoter act: inconclusive

Results for Cc1ccc(NC(=O)CSc2nnc(-c3ccc(Br)cc3)o2)c(C)c1 ?
FLuc modulator: 3.2%

Results for COc1ccc(-c2cn3cccnc3n2)cc1NC(=O)c1cc(OC)c(OC)c(OC)c1 ?
SMN2 splice enh: 21.0%; NPC1 promoter act: -1.7%; FLuc modulator: 21.3µM*; ELG1 DNA repair: 8.2µM*; ELG1 genotox: -5.7%; Rab9 promoter act: 21.0%

What do the screens show for `Clc1ccc(-c2cc(CN3CCOCC3)no2)cc1`?
NPC1 promoter act: 1.58µM*; FLuc modulator: 12µM*; ELG1 DNA repair: inconclusive; ELG1 genotox: inconclusive; Rab9 promoter act: 0.891µM*

How did COc1ccc2c(c1)CCc1c(C(=O)N3CCCc4ccccc43)noc1-2 do in these assays?
SMN2 splice enh: -17.5%; NPC1 promoter act: 13.6%; FLuc modulator: 13.5µM*; ELG1 DNA repair: -0.2%; ELG1 genotox: inconclusive; Rab9 promoter act: 7.4%

What do the screens show for `c1ccc(-c2nnsc2-c2nc3ccccc3[nH]2)cc1`?
SMN2 splice enh: -19.6%; NPC1 promoter act: -3.1%; FLuc modulator: 4.8%; ELG1 DNA repair: 4.3%; ELG1 genotox: -4.4%; Rab9 promoter act: -2.3%

Results for O=c1c(Cl)c(N/N=C/c2ccc(Cl)cc2)cnn1-c1ccccc1 ?
SMN2 splice enh: -7.4%[1.84 µM]; NPC1 promoter act: 0.562µM*; FLuc modulator: -4.3%; ELG1 DNA repair: 14.1%; ELG1 genotox: 6.2%; Rab9 promoter act: 0.316µM*

How did COc1cccc(C2=CC(c3cc(Br)ccc3F)n3nnnc3N2)c1 (stereo unspecified) do in these assays?
FLuc modulator: -3.9%

What do the screens show for `O=C(CCC(=O)N1CCOc2ccccc21)NCc1ccccn1`?
NPC1 promoter act: 7.6%; FLuc modulator: -0.7%; ELG1 DNA repair: 8.9%; ELG1 genotox: 0.5%; Rab9 promoter act: 1.9%

How did COc1ccc(-c2nc(-c3ccc(Br)o3)no2)cc1OC do in these assays?
SMN2 splice enh: 14.1µM*; NPC1 promoter act: inconclusive; FLuc modulator: inconclusive; ELG1 DNA repair: inconclusive; ELG1 genotox: 20.6µM*; Rab9 promoter act: 3.16µM*

Results for COC(=O)c1cccc(NC(=O)c2ccc(OC)c(Cl)c2)c1 ?
SMN2 splice enh: inconclusive; NPC1 promoter act: inconclusive; FLuc modulator: 10.7µM*; ELG1 DNA repair: inconclusive; ELG1 genotox: 5.8%; Rab9 promoter act: inconclusive

Results for Cn1c(=O)c(C(=O)CSc2ccccc2)c(N)n(Cc2ccccc2)c1=O ?
SMN2 splice enh: -18.6%; NPC1 promoter act: 5.3%; FLuc modulator: 1.1%; ELG1 DNA repair: inconclusive; ELG1 genotox: 9.2%; Rab9 promoter act: 0.3%

What do the screens show for `Cc1[nH]n(-c2ccccc2)c(=O)c1/C=N\NC(=O)C1COc2ccccc2O1` (stereo unspecified)?
SMN2 splice enh: -56.4%; NPC1 promoter act: inconclusive; FLuc modulator: 1.9µM*; ELG1 DNA repair: inconclusive; ELG1 genotox: inconclusive; Rab9 promoter act: inconclusive

Results for COc1ccc(C(=O)CNc2ccccc2Br)cc1 ?
NPC1 promoter act: inconclusive; FLuc modulator: 7.57µM*; ELG1 DNA repair: inconclusive; ELG1 genotox: inconclusive; Rab9 promoter act: inconclusive

What do the screens show for `CN(O)C(=O)Nc1ccc([N+](=O)[O-])cc1`?
SMN2 splice enh: -1.1%; NPC1 promoter act: -9.8%; FLuc modulator: 1.3%; ELG1 DNA repair: -14.6%; ELG1 genotox: -2.9%; Rab9 promoter act: -2.1%

What do the screens show for `Cn1c2c(c(=O)n(C)c1=O)C(CC(=O)Nc1ccccc1)C(=O)N2` (stereo unspecified)?
SMN2 splice enh: 9.3%; NPC1 promoter act: 1.2%; FLuc modulator: -1.9%; ELG1 DNA repair: -6.2%; ELG1 genotox: -1.3%; Rab9 promoter act: -0.8%

Results for Cc1cc(=O)oc2cc(NC(=O)c3c(Cl)cnn3C)ccc12 ?
NPC1 promoter act: 29.9%; FLuc modulator: -6.0%; ELG1 DNA repair: 0.0%; ELG1 genotox: inconclusive; Rab9 promoter act: 22.7%

What do the screens show for `Cc1[nH]nc2c1-c1nc3ccccc3nc1C(C)(C)C2`?
SMN2 splice enh: -68.1%; NPC1 promoter act: -3.6%; FLuc modulator: 2.2%; ELG1 DNA repair: 9.2µM*; ELG1 genotox: -16.4%; Rab9 promoter act: -13.0%

How did COc1ccc(-n2cc(CNCc3cnc4ccccn34)c(-c3cccc(F)c3)n2)cc1 do in these assays?
NPC1 promoter act: 5.2%; FLuc modulator: 8.49µM*; ELG1 DNA repair: -1.0%; ELG1 genotox: -13.9%; Rab9 promoter act: 0.8%

How did CCN(CC)CCN(C(=O)c1cccc(N2C(=O)CCC2=O)c1)c1nc2cc3c(cc2s1)OCO3 do in these assays?
SMN2 splice enh: -5.5%; NPC1 promoter act: -2.6%; FLuc modulator: 3.1%; ELG1 DNA repair: 4.8%; ELG1 genotox: 4.4%; Rab9 promoter act: -2.3%

What do the screens show for `CN(Cc1ccccc1)Cc1nc2c(c(=O)n(C)c(=O)n2C)n1Cc1ccccc1Cl`?
SMN2 splice enh: -6.7%; NPC1 promoter act: -2.4%; FLuc modulator: 6.5%; ELG1 DNA repair: 14.6µM*; ELG1 genotox: -7.0%; Rab9 promoter act: -4.5%

What do the screens show for `O=C(O)c1cccnc1-c1ncccc1C(=O)O`?
SMN2 splice enh: -4.5%; NPC1 promoter act: 0.1%; FLuc modulator: -0.4%; ELG1 DNA repair: 2.1%; ELG1 genotox: -1.5%; Rab9 promoter act: -2.7%

What do the screens show for `CCOC(=O)Cc1csc(NC(=O)c2c(-c3c(Cl)cccc3Cl)noc2C)n1`?
SMN2 splice enh: 3.9%; NPC1 promoter act: -6.2%; FLuc modulator: 3.7%; ELG1 DNA repair: -2.1%; ELG1 genotox: -1.0%; Rab9 promoter act: -2.9%
